This is one part of the list. Active and inactive are the calls of the source. Unless noted, no stated cut-off is given here; in the data, active means binding response below about 72% or above about 130%; inactive means in between.
Legend:
[1] = target: Regulator of G-protein signaling 16 (Homo sapiens) (UniProt O15492); assay: small molecules altering RGS protein interactions with GNAO1 – biochemical, multiplexed beads, flow cytometry, RGS4/7/8/16/19, primary screen (AID 1504); settings: multiplexed bead flow cytometry, measured here: RGS16 interaction, at 10 µM;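 further: fluorescently labeled Galpha-o bound to GDP with aluminium fluoride binding biotinylated RGS beads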
[2] = target: Regulator of G-protein signaling 19 (Homo sapiens) (UniProt P49795); assay: as above; settings: multiplexed bead flow cytometry, measured here: RGS19 interaction, at 10 µM
[3] = target: Regulator of G-protein signaling 7 (Homo sapiens) (UniProt P49802); assay: as above; settings: multiplexed bead flow cytometry, measured here: RGS7 interaction, at 10 µM
[4] = target: Regulator of G-protein signaling 8 (Homo sapiens) (UniProt P57771); assay: as above; settings: multiplexed bead flow cytometry, measured here: RGS8 interaction, at 10 µM
[5] = interference with biotin-avidin bead interaction – biochemical, flow cytometry, bead-based, counter-screen for RGS protein interaction modulators (AID 1783;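 active means inhibition above 50%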;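 on inhibition: median green fluorescence of gated singlet beads compared with DMSO control wells; 0% = DMSO wells and 100% = complete loss of bead fluorescence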); settings: streptavidin beads, fluorescein-biotin binding; at 10 µM, stronger effect = higher value
[6] = target: Guanine nucleotide-binding protein G(o) subunit alpha (Homo sapiens) (UniProt P09471); assay: retest of RGS8-Galphao interaction hits – biochemical, multiplexed bead flow cytometry, single concentration, confirmation (AID 1836); settings: bead-based flow cytometry RGS8-Galphao binding, fluorescence; at 10 µM; actives lie on both sides;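 further: Galphao activated as GDP AlF4 complex before binding bead RGS8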
Guanine nucleotide-binding protein G(o) subunit alpha (Homo sapiens), sequence (P09471 whole entry, looked up): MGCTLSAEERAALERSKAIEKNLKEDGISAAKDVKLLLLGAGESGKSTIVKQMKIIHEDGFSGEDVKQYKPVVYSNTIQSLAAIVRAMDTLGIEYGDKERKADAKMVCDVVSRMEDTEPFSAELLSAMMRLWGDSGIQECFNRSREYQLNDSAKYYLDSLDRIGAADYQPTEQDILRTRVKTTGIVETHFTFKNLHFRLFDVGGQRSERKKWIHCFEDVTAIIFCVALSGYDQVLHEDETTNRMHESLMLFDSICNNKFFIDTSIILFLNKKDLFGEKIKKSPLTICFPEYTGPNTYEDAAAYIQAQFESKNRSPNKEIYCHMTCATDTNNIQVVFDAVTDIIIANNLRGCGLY

[7] = target: Guanine nucleotide-binding protein G(o) subunit alpha (Homo sapiens) (UniProt P09471); assay: retest of RGS7-Galphao interaction hits – biochemical, multiplexed bead flow cytometry, single concentration, confirmation (AID 1837; in the data active means response below about 75% or above about 130%; inactive means in between;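 further: fluorescent Galphao activated with GDP and aluminum fluoride binding bead-coupled RGS7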); settings: bead-based flow cytometry RGS7-Galphao binding; at 10 µM; actives lie on both sides
[8] = target: Regulator of G-protein signaling 16 (Homo sapiens) + Guanine nucleotide-binding protein G(o) subunit alpha (Homo sapiens) (UniProt O15492+P09471); assay: RGS16 and Galphao interaction regulators – biochemical, single concentration, multiplexed bead flow cytometry, confirmation (AID 1838; in the data active means response below about 74% or above about 130%; inactive means in between;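 further: Galphao activated as the GDP aluminium fluoride complex binding bead-coupled RGS16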); settings: bead-based flow cytometry, at 10 µM, actives lie on both sides
Regulator of G-protein signaling 16 (Homo sapiens) + Guanine nucleotide-binding protein G(o) subunit alpha (Homo sapiens), sequence (O15492 whole entry, looked up): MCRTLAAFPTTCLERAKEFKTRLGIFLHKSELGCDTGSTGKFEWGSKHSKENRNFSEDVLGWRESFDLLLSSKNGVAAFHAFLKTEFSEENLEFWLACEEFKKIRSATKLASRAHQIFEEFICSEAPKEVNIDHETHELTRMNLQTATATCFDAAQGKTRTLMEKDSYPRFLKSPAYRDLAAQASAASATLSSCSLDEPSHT
Regulator of G-protein signaling 16 (Homo sapiens) + Guanine nucleotide-binding protein G(o) subunit alpha (Homo sapiens), sequence (P09471 whole entry, looked up): as the sequence (P09471 whole entry, looked up) above

[9] = target: Guanine nucleotide-binding protein G(o) subunit alpha (Homo sapiens) (UniProt P09471); assay: RGS4 and Galphao interaction regulators – biochemical, single concentration, multiplexed bead flow cytometry, confirmation (AID 1840; in the data active means binding response below about 74% or above about 130%; inactive means in between); settings: at 10 µM, actives lie on both sides
[10] = target: Guanine nucleotide-binding protein G(o) subunit alpha (Homo sapiens) + Regulator of G-protein signaling 19 (Homo sapiens) (UniProt P09471+P49795); assay: RGS19 interaction with Gαo, hit retest – biochemical, single point, multiplexed bead flow cytometry, confirmation (AID 1841; in the data active means response below about 50% or above about 160%; inactive means in between;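 further: 100% = no compound control and 0% = blank background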); settings: bead-based flow cytometry RGS19-Galphao binding; at 10 µM; actives lie on both sides
Guanine nucleotide-binding protein G(o) subunit alpha (Homo sapiens) + Regulator of G-protein signaling 19 (Homo sapiens), sequence (P09471 whole entry, looked up): as above
Guanine nucleotide-binding protein G(o) subunit alpha (Homo sapiens) + Regulator of G-protein signaling 19 (Homo sapiens), sequence (P49795 whole entry, looked up): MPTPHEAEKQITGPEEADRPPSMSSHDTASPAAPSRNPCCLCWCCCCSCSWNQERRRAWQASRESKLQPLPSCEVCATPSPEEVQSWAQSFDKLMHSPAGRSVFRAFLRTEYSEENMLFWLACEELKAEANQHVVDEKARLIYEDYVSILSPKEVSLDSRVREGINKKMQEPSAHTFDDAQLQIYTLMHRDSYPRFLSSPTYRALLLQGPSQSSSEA

SMILES	RGS16–Galpha-o binding response [1] [%]	RGS19–Galpha-o binding response [2] [%]	RGS7–Galpha-o binding response [3] [%]	RGS8–Galpha-o binding response [4] [%]	inhibition [5]	binding response (% of control) [6]	response (percent of control binding) [7]	response (% of control binding) [8]	binding response (% of control) [9]	response (percent of control binding) [10]	outcome [5]
C/C(=C/C(=O)N1CCN(C)CC1)C(=O)O	234	-6.25	105	125	0.5% (inactive)	104% (inactive)	98.7% (inactive)	105% (inactive)	102% (inactive)	102% (inactive)	–
CCOC(=O)c1oc2c(CN3CCN(C)CC3)c(O)ccc2c(=O)c1-c1ccc(Br)cc1	142	79.7	318	107	-0.6% (inactive)	97.5% (inactive)	95.5% (inactive)	98.4% (inactive)	96.9% (inactive)	92.8% (inactive)	–
CCN(CC)CCOc1ccc2c(c1)C(=NNC(=O)c1ccccn1)c1cc(OCCN(CC)CC)ccc1-2	203	146	216	154	–	–	–	–	–	–	–
O=C(CN1CCCCC1)N1c2ccccc2Sc2ccc(C(F)(F)F)cc21	-6.83	241	27.5	22.7	–	–	–	–	–	–	–
CCOC(=O)C1Sc2[nH]c(=O)sc2C(c2ccc(Cl)cc2)C1C(=O)OCC (stereo unspecified)	-39.2	128	-17.7	7.38	–	–	–	–	–	–	–
Fc1cc(F)c2nc(Nc3nc4c(F)cccc4s3)sc2c1	192	-2.22	112	122	0% (inactive)	103% (inactive)	103% (inactive)	103% (inactive)	103% (inactive)	107% (inactive)	–
O=C(Nc1ccc(-n2ccnc2P(=O)(O)c2ccccc2)cc1)c1ccccc1Br	143	394	152	105	–	114% (inactive)	135% [activator] (active)	118% (inactive)	129% [activator] (active)	139% (inactive)	inactive
Cc1cc(C)n(CC(O)CN(c2ccccc2)S(=O)(=O)c2ccc3ccccc3c2)n1 (stereo unspecified)	-6.51	163	1.45	15	1.1% (inactive)	101% (inactive)	104% (inactive)	103% (inactive)	104% (inactive)	98.9% (inactive)	–
O=C(CSc1ccc2nnc(-c3ccccc3)n2n1)N1CCCc2ccccc21	413	-1120	207	112	2% (inactive)	104% (inactive)	101% (inactive)	101% (inactive)	103% (inactive)	108% (inactive)	–
CCC(=O)N1CCC(C(N)=O)(N2CCCCC2)CC1	417	90.3	161	163	2% (inactive)	93.5% (inactive)	90.7% (inactive)	94.8% (inactive)	94.8% (inactive)	88.3% (inactive)	–
C=CCn1c(Cn2nnc3ccccc32)nnc1SCC(=O)N/N=C/c1cc(Br)cc(OC)c1O	-35.2	144	-19.4	5.17	–	–	–	–	–	–	–
COc1ccc(-n2c(SCC(=O)OC(C)C)nnc2-c2ccccn2)cc1	242	103	101	134	-1.2% (inactive)	99.1% (inactive)	96.9% (inactive)	93.3% (inactive)	97.2% (inactive)	60.1% (inactive)	–
CCOC(=O)NNc1cc(C(F)(F)F)ccn1	148	84.9	66.9	133	-0.7% (inactive)	104% (inactive)	107% (inactive)	104% (inactive)	102% (inactive)	109% (inactive)	–
Oc1ccc(N=Nc2nccs2)c(O)c1	-16.2	158	270	6.26	-1.7% (inactive)	99% (inactive)	96.5% (inactive)	97.6% (inactive)	98.7% (inactive)	99.6% (inactive)	–
C=CCn1c(=NC(=O)c2cccs2)sc2cc(NC(C)=O)ccc21	152	58.7	152	136	-1.6% (inactive)	103% (inactive)	107% (inactive)	103% (inactive)	102% (inactive)	109% (inactive)	–
Oc1ccc(-c2onc3ccc(Cl)cc23)cc1	415	108	110	144	0% (inactive)	92.4% (inactive)	89.7% (inactive)	91.4% (inactive)	89% (inactive)	79.4% (inactive)	–
CCC(=O)Nc1c(S(=O)(=O)c2ccccc2)c2nc3ccccc3nc2n1Cc1ccccc1	13.9	285	87.2	70.1	-0.3% (inactive)	103% (inactive)	99.2% (inactive)	104% (inactive)	103% (inactive)	101% (inactive)	–
CC(=O)Nc1nc(N(C)C)nc(N(C)C)n1	28	162	-0.2	25.1	3.9% (inactive)	100% (inactive)	103% (inactive)	104% (inactive)	104% (inactive)	109% (inactive)	–
CC(NC(=O)COC(=O)C1CCN(S(=O)(=O)c2ccccc2C(F)(F)F)CC1)c1ccccc1 (stereo unspecified)	327	-23.1	115	148	-0.6% (inactive)	98.3% (inactive)	96.9% (inactive)	99.8% (inactive)	97.2% (inactive)	97.7% (inactive)	–

From PubChem BioAssay
